Results from the supplement of paper PMC12632987.
Whole data set: some 2,300 sequences, median “median log2 fold change of GCK-ALFA target abundance (FLAG IP / Myc IP barcode read proportion)” near 0.095, cut for the lowest 2% near -0.47. Many of the other results were omitted from the sample, so the lowest values are more common in it than they were.

B1: LC3A_28_1052 (protein)
chain: SHIDEQIEKALKEAEEAKAKGEEALIELHIGKDANEEDVEKVLETIEKIAEITKDLPSVTIIVDVDNPNKEEVTKKIDEVGEELAKKYPNVTVIIALSEE
B2: LC3A_28_1053 (protein)
chain: SAIDKQLEAALAEARAAAAAGEEALITLTIPENATEEDVEKVLATIREIAEITKDLPATTIIVDVDNKNQEEVTKKIDEVGEELAKKYPNVTVIIALSEN
B3: LC3A_free_46_2334 (protein)
chain: TLVVVEVDVLAPDRATAEAFVADLEARIRARLAEAGIDAEVEVELEEGPDGKTFRVTVKVRLKDPEADPQEVADLVVDAIDESAEEHGLSYIISVEIIEE
B4: LC3A_28_811 (protein)
chain: SHVDEVIAAVKEEGEKLKNSKEDVLLEVRVSGDITVEEAERLMDAIEEIARELAKNRKVYIVITAEEPISQEVLDTILDRAEEIEEKYPNVSVIVALPEE
B5: LC3A_3_1711 (protein)
chain: GEELIEEAEKILKEKGLSEETKKAVLEALKALLEKGYINAAKELIKLLKEAKDLSDEVILDFAKDVLEYVKTEDVSEEETIKKIKEEYEIAKNEEEIEEL
B6: LC3A_free_46_2301 (protein)
chain: IKVEIDIYFGAAPLEKIEEAAKRLTETAEKKAKELGAEVEIEVKITKNEDGTYTLEIRITAKVKTLEDANKFIQAISDKVDEINKELGIAAIMSIEVIEE
B7: LC3A_3_1472 (protein)
chain: LEERLEEVLKRLREAGASEEVLEAVREAYEKLKELGHEEAAKTFIEEMEKLVGLPSELLLAFAEDVLAAVEKYADDPEKLIEEIKSIAAATRNEAEIIEL
B8: LC3A_28_903 (protein)
chain: SPALESAEKALKEVKKAVAAGNQEPLVLEVKAPSTQEDVDKLLKLLEEIAEEASKLKGVSIIIDIDESVSQENRDRIIDKAEELEEKYPNVTIIIALPES
B9: LC3A_17_539 (protein)
chain: KEELKEELKKLIEEAEKLVEEVKPYIPEEAEKAKKRLKEAKKLLEEGKLKEAAELLAETADEMADAVSETEWEDPLKRTLLELEFDSLAIEAESILLKLE
B10: LC3A_28_1059 (protein)
chain: MSIEEELEEALEEAREAVERGEEALIELTIDEDATEEDVELVLETMEEIAELTKDLPRTTIVVDVDHKNKEEVTKLVSEKGDRLEKRYPNVTVIIALSEE
B11: LC3A_28_671 (protein)
chain: SALEEQLEKALAEAKKLAAKGEPGVIVIEVPGDATEEEIERLIKTLEEIAEILKDVKGSAIVIELDKDLKEEHRQRIIDAAERINEKYPNVTVIIAMEER
B12: LC3A_45_1922 (protein)
chain: MYEATLDLLVPKELAEEAYELIKKLLEELEKKRGPNFKVDYETLDASYEASKDEEDVYLEVKIYAPTEEEALDAAIEIEEELSKELGGKVASIISVKKVP
B13: LC3A_28_979 (protein)
chain: SALEKELAAKIAEAKKAAAAGEPAVITIKVSGDTNEEQLAKIIETLEEIAEILKDVKGSAIIIDIDRGVDPKHKQKLIDKGEEIEKKYPNVTVIFALEEE
B14: LC3A_36_1337 (protein)
chain: MVVIVLSAASEEVRAAEEAHYRAKGATVFAVAVEDLDEATKEEILAVVKAAGPDADIIIVAVAETEEGLAKVLKKASELADYIEEETGRTVIIEVDLVEK
B15: LC3A_141_370 (protein)
chain: KTVTFTKTFTNSSLDEVIAGMEELEKEVLAAHEKLGGGKVKVTVTVTIKNSKTGETKVIKEEFEADKETLEMIMEGVLIEAASARLTENANITVTVTLEA
B16: LC3A_28_1047 (protein)
chain: SELEENAEKAIAEARKQLEQGEEAVVTLKVPDMPTEEAVRIFRETLERLIALSKEYGGKKISVVVDFDGDQETFDAIVDIAEEAEKADPNLTVIVALSEE
B17: LC3A_28_815 (protein)
chain: MTAEEIIKQIREQAEKGKQSDEMVLIEVKISGTITEEEAKEIMEVIREESAELAKDRPVAVLIDLEAPISQEVIDLIADMAEEIEKELPNVSVIIALPEE
B18: LC3A_free_8_2554 (protein)
chain: ISEEQKAKISEVLDKAEEEIVKKAKEMGVSEEEINELEALMGFLLQDVLDALEEGPEAALKAFEEESKLIVEYAKELGEELAKEVKKVLEEAKKEIEKIL
B19: LC3A_28_1007 (protein)
chain: MSLIEKTKEEIKKALEQAEKGEDAFLEIEIPSTATKEEVEEVLKLIEEAAKEVSKLEGVKLYVVIDDSGSPEIHDLVVDRADEIEEKYPNVSVIIAYDDK
B20: LC3A_free_46_2383 (protein)
chain: YKAEIDIDFGAMDKETAEKIAEEIKKAAEEISKKYGVKVEVEVEIIEDEDGNYYLRVKITIEGEDKEKVEEAVNELIEKIDEIAEKANVSYIISVEFIDE
B21: LC3A_132_253 (protein)
chain: SKELLEKALKELKEILDKIVELLQAGKDPWPAIKELYEKALEYAKKLSLEETEKLAEEVEAYAEKLFAERLDPNNEEARRALEHIEMLLESVLIEKELRS
B22: LC3A_132_254 (protein)
chain: SEELLEKALKELKELLDKIVADLKAGKDPWPTINKLYELALKYAEKLSLEETEKLAEESEKYAEELFAKELDPNDEEARRTLDIVEMLLESVLIEKELRS
B23: LC3A_132_255 (protein)
chain: SKELLEKALKELKEILDKIVELLQAGKDPWPAVKELEEKAEEYAEKLSLEETEELVKESEKYAEELFAARLDPNNEEARRVLDHIEMLFESVLIEKELKS
B24: LC3A_28_1225 (protein)
chain: AAVDAEIAAARAAMAAAAAAGEEATITVKITGKTTLADVKRLMEALRAIVAEHAHLPRISIIIDLSGKVTQEQIDAAAEGGERIEKEFPNVTVILALDEN
B25: LC3A_28_983 (protein)
chain: MDPREQVEELIKKAKEAAAKGEATVFTITVTSTATEEDIELITEGLKEIAEILKDVKGSAIIVDVESGVPEEYIDKIAETMEEIEKANPNVTTIIALDED
B26: LC3A_free_8_2473 (protein)
chain: SVQELVDQITALLDELEEKVREKAKELGVDELDILELELEIGSLIADLISASDGTIEEVKEIAEEGLEEIEELAKELSEEIAEIVRETREKILALLEAAE
B27: LC3A_free_0_2120 (protein)
chain: KKTVVEVVIILDDSTSEEKAKEIHEKLKEEAEKLAKENGGELKSSLSKSDGSYIITLEITFDTEDIDLALEVERKLVEIAEKILKEANVEATIYSSVYLE
B28: LC3A_free_39_2213 (protein)
chain: SEEELEELLKKVAEESGLDYEYIKKKIEEIQKVAGLSLEQMKKIVEAILEAVKEGANAEEILERILALAKELKAAGKSPEEIAKALLEEVEDYRNLIPLD
B29: LC3A_free_39_2211 (protein)
chain: SEEELEELLKKVAEESGLDYEYIRERVEEIRRVAGLSLEQMLELVKAILEAVREGADAEEILEEVLALAKELVAAGKSPEEIAEALLEEVEDFRNLIPLD

Biological target: MAP1LC3A, Q9H492
Assay: median log2 fold change of GCK-ALFA target abundance (FLAG IP / Myc IP barcode read proportion) (log2 ratio); each designed protein is fused to an ALFA-tag nanobody in HEK293 cells to bring the named protein to FLAG-tagged glucokinase (GCK); Myc marks an untargeted standard; higher = target protein stabilised (more abundant)
Details: target protein: 3xFLAG-MCP-GCK-ALFA reporter; HEK293 landing pad (RPLP)
Method in brief: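 Binders fused to an ALFA nanobody were recombined as a library into HEK293 landing-pad cells, which were induced with 2 μg mL^−1 doxycycline and then transfected to express a FLAG-tagged target and a Myc-tagged standard. After 48 h, circular RNA barcodes recovered by anti-FLAG and anti-Myc immunoprecipitation of lysates were reverse transcribed, amplified and sequenced. Each binder's target abundance is the median log2 ratio of FLAG to Myc barcode read proportions, from barcodes present at ≥10^−7 in both replicates, binders carrying ≥3 barcodes per replicate, a 10^−6 pseudocount and pooled replicates.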

Binder | median log2 fold change
B1 | -0.553
B2 | -0.454
B3 | 0.0611
B4 | -0.124
B5 | -0.0281
B6 | -0.0458
B7 | 0.213
B8 | -0.303
B9 | -0.51
B10 | -0.148
B11 | 0.0757
B12 | -0.405
B13 | -0.00812
B14 | 0.15
B15 | -0.474
B16 | -0.153
B17 | -0.179
B18 | -0.0712
B19 | -0.353
B20 | 0.115
B21 | 0.0444
B22 | -0.669
B23 | 0.276
B24 | 0.191
B25 | -0.2
B26 | -0.379
B27 | -0.12
B28 | 0.203
B29 | -0.819
